# Sm TGR inh – S. mansoni TGR enzyme inhibition | AID 485364 | actives 3% (n = 360,000) | purified TGR, DTNB reduction, TNB absorbance 405 nm | Potency, µM (doses to about 114 µM), usual class: inhibitors; further: nearly all actives have a fitted effect of over 60% in size
#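 Kinetic colorimetric format: TGR-catalysed, NADPH-driven DTNB reduction monitored via TNB absorbance. Enzyme dispensed at 20 nM; compound exposure 15 min at room temperature before reaction start.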
# Pf growth 48h – inhibits P. falciparum growth in the first generation, 48 h | P. falciparum luciferase growth in erythrocytes, 48 h | AID 504832 | actives 5.9% (n = 310,000) | Potency, µM (titrated, usually from 28.7 µM), actives largely listed as inhibitors
#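 Parasite viability was followed by luminescence of a genomically integrated firefly luciferase. Cultures held 0.1% parasitemia at 2% hematocrit (final), incubated under 5% CO2 at 37 C.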
# AMA1-RON2 inh – disrupts binding of P. falciparum AMA1 to RON2 | Potency, µM (doses to about 58.2 µM), usual class: inhibitors | actives 0.2% (n = 360,000) | AlphaScreen AMA1-biotinylated RON2 peptide binding; further: nearly all actives have a fitted effect of over 45% in size
#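 AMA1 (3D7) with his tag at 25 nM final met compounds first, then biotinylated RON2 peptide at 25 nM; detection used donor plus acceptor beads, 10 µg/mL apiece, read by AlphaScreen after 30 min at room temperature.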
# Pf growth 96h – P. falciparum growth inhibition at 96 hour, primary screen for plastid delayed-death inhibitors | AID 504834 | actives 6.9% (n = 320,000) | P. falciparum luciferase reporter growth, 96 h | Potency, µM (titrated, usually from 28.7 µM), most hits filed as inhibitors
#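 Parasite growth measured via integrated firefly luciferase reporter in P. falciparum. Infected erythrocytes at 2% hematocrit, 0.05% parasitemia final were treated 96 hours at 37 C under 5% CO2, and luminescence was read.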
# NS1 inh – inhibitors of influenza NS1 protein function | Potency, µM (titrated, usually from 46.1 µM) | actives 0.4% (n = 270,000); calls by dose curve; further: actives are rising curves; nearly all actives have a fitted effect of over 50% in size
#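 Compounds were scored for reversing the slow growth caused by influenza A NS1 in S. cerevisiae, measured by optical density at 600 nm. Assay medium contained 2% galactose at pH 6.0; NS1-free yeast of the same strain were the positive control.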
# A number is an active result; n = inactive; u = inconclusive; x = no result shown; [ ] = remark or other dose. Hits are enriched below; roughly 11% of the tested compounds scored in any of these assays. Unless noted, the call rests on the fitted dose curve; in most records, active means well fitted curve in the direction sought with a large enough effect; inconclusive means small, poorly fitted or top-dose-only effect, or another doubt; inactive means no such curve, though single readings can be large; an effect the other way counts as inactive or inconclusive.
SMILES,Sm TGR inh,Pf growth 48h,AMA1-RON2 inh,Pf growth 96h,NS1 inh
CCOc1ccc(NC(=O)CCNC(=O)Cn2ccc3ccccc3c2=O)cc1,n,n,n,u,n
Cc1cc(NC(=O)CC2CCCC2)n(-c2nc3ccccc3[nH]2)n1,22.4µM,u,n,5.86µM,n
Cc1cnccc1CN(C)Cc1nc(Cc2ccccc2Cl)no1,n,9.28µM,n,n,n
Cc1ccc(-c2csc(NC(=O)Cc3ccc(F)cc3)n2)o1,7.1µM,n,n,n,x
CN1/C(=C\C(=O)C[n+]2cccc(Br)c2)C(C)(C)c2ccccc21,n,2.33µM,n,14.7µM,n
CCCNC(=O)C12CCC(C)(c3nc4cc(C)c(C)cc4nc31)C2(C)C (stereo unspecified),n,n,n,n,x
CCOC(=O)c1nn(-c2ccc(OC)cc2)c(=O)c2c(N)scc12,n,u,n,n,n
Cc1ccc(CNC(=O)c2cc3c(=O)n4ccccc4nc3n(CC3CCCO3)c2=N)cc1 (stereo unspecified),n,2.6µM,n,u,n
COc1ccccc1N(CN1CCCC1=O)C(=O)c1c(F)cccc1Cl,n,u,n,n,n
COc1ccc2c(c1)c(CC(=O)Nc1ccc(C(C)=O)cc1)c(C)n2C(=O)c1ccc(Cl)cc1,n,n,n,n,n
Nc1ccc(N)c(C(=O)O)c1,18µM,x,8.9µM,x,n
NC(=O)c1nsc(C(=O)N(Cc2cccnc2)C(C(=O)NC2CCCC2)c2ccc(F)cc2)c1N (stereo unspecified),n,u,n,n,n
CCCOc1ccc(CCc2n[nH]c(=S)n2Cc2ccccc2)cc1,n,5.86µM,n,n,n
CCOc1nc(NCc2ccco2)nc(Nc2ccc(OC)cc2)n1,n,n,n,x,n
O=C(Cn1ccnc1)c1ccc(Cl)cc1,n,n,n,n,n
O=C(c1ccc(Br)cc1)N1CCN(Cc2ccccc2)CC1,n,n,n,n,n
COc1cc(/C=C\C(=O)Nc2cc(=O)n(C)c(=O)n2C)cc(OC)c1OC,n,5.2µM,n,u,x
Cc1cccc(NC(=O)COC(=O)c2cccc3c2C(=O)c2ccccc2C3=O)c1C,n,n,n,10µM,n
O=C(c1cc(Sc2cccc(Cl)c2)nc2ccccc12)N1CCN(c2ccccn2)CC1,n,u,n,u,x
COc1ccc(OC)c(S(=O)(=O)Nc2c(C)n(C)n(-c3ccccc3)c2=O)c1,n,n,n,15µM,n
Cc1ccc(N2C(=O)[C@@H]3[C@H](C2=O)C2CCCN2[C@@H]3C(=O)c2ccccc2)cc1 (stereo partly specified),32µM,12µM,n,u,n
CCOC(=O)c1c(C)[nH]c(C)c1C(=O)CSc1nc2ccccc2[nH]1,n,n,n,n,n
COCCn1c(=NC(=O)/C=C/c2cccs2)sc2cc(NC(C)=O)ccc21,n,u,n,8.3µM,n
O=C(NC1CC1)C1CCN(c2ccc(S(=O)(=O)N3CCOCC3)cc2)CC1,n,4.15µM,n,n,n
CN1/C(=C\C(=O)CSc2nnc(N)s2)C(C)(C)c2ccccc21,n,n,n,n,n
SMILES,Sm TGR inh,Pf growth 48h,AMA1-RON2 inh,Pf growth 96h,NS1 inh
CCCCSc1ncnc2c1c(-c1ccccc1)cn2-c1cccc(F)c1,n,x,x,x,x
N#Cc1cc(C(=O)c2cc(Br)ccc2O)cn(Cc2ccccc2)c1=O,n,u,n,u,x
COc1ccc(NS(=O)(=O)c2cccc(C(=O)NCC(c3ccco3)N3CCCCC3)c2)cc1 (stereo unspecified),n,u,n,u,x
CN1C(C(=O)NCc2ccco2)=CC(c2ccc(F)cc2)=NS1(=O)=O,n,n,n,n,n
Cc1nc2ccccc2c(=O)n1-c1ccc(NC(=O)c2cccc([N+](=O)[O-])c2)cc1,n,x,x,x,x
COc1ccc(C(CC(=O)N2CCOCC2)c2c(OC)cc(OC)c3c(-c4ccccc4)cc(=O)oc23)cc1 (stereo unspecified),n,10µM,n,u,n
CCN(CC)S(=O)(=O)c1ccc(OC)c(NS(=O)(=O)Cc2ccccc2)c1,n,n,n,11.7µM,n
COc1ccc(/C(O)=C/C(=O)C(=O)NNC(=O)C(O)(c2ccccc2)c2ccccc2)cc1,n,n,n,u,n
CC(=O)/C(=N\Nc1ccc(Cl)cc1)Sc1nnc(-c2ccccc2)n1-c1ccccc1,n,n,n,14.7µM,n
CCn1nc(NC(=O)C(C)C)c2cc3cccc(C)c3nc21,n,n,n,u,n
O=c1[nH]n(-c2ccccc2)c(=O)cc1Cl,x,x,n,x,x
CC(C)N=c1cc2n(-c3ccc(Cl)cc3)c3ccccc3nc-2cc1Nc1ccc(Cl)cc1,x,2.87µM,n,u,x
Cc1csc(NC(=O)CSC2=NS(=O)(=O)c3ccccc3N2)n1,n,n,n,n,x
Cc1cc(=O)[nH]c(SCC(=O)Nc2c(C)n(C)n(-c3ccccc3)c2=O)n1,n,n,n,n,x
COc1ccc(-c2cc3nc(-c4ccccc4)cc(N4CCCC(O)C4)n3n2)cc1 (stereo unspecified),n,8.3µM,n,n,n
Cc1cc(C)c(Cn2cnc3ccccc32)c(C)c1,x,u,n,n,n
COc1ccc(C(CC(=O)N2CCN(c3ccccc3)CC2)c2c(OC)cc(OC)c3c(-c4ccccc4)cc(=O)oc23)cc1 (stereo unspecified),n,u,x,u,n
c1cn2cc(CN3CCOCC3)nc2s1,n,n,n,u,n
C#CCOCCOCCOCCNc1nc(N2CCN(C(=O)CCCCCCCCCCNC(=O)Cn3cc(C[C@@H](C)O)nn3)CC2)nc(N2CCN(C(=O)CCCCCCCCCCNC(=O)[C@@H]([C@H](C)CC)n3cc(CCCCCN)nn3)CC2)n1,n,2.33µM,u,u,x
COc1ccc(N2CCN(CCCNC(=O)c3ccc(CS(=O)(=O)c4ccc(OC)cc4)o3)CC2)cc1,n,u,n,n,n
CCC(C)Nc1nc(CN2CCOCC2)nc2sc3c(c12)CCC3 (stereo unspecified),n,x,n,9.28µM,n
CCc1ccc(-c2nn(CC(=O)NCc3ccccc3)c3c2cnc2ccc(C)cc23)cc1,n,x,x,x,x
CCOc1ccccc1N1CCN(C(=O)c2ccc(S(=O)(=O)Nc3ccccc3)cc2)CC1,n,u,n,9.3µM,x
COc1ccc(S(=O)(=O)N/N=C\c2ccc([N+](=O)[O-])o2)c(OC)c1,n,n,n,10.4µM,n
COc1ccc(-c2nnc(SCC(=O)N3CCOCC3)o2)cc1OC,n,n,n,12µM,n
SMILES,Sm TGR inh,Pf growth 48h,AMA1-RON2 inh,Pf growth 96h,NS1 inh
Cc1cc(C)nc(SCC(=O)N2CCOCC2)n1,n[11.4 µM],x,n,n,n
CCOC(=O)CCCCC(=O)c1[nH]c(=O)[nH]c1CSc1nc(C)cc(=O)[nH]1,2.5µM,n,u,x,n
C#CCOCCOCCOCCNc1nc(N2CCN(C(=O)C(Cc3ccc(O)cc3)n3cc(C(N)C(C)CC)nn3)CC2)nc(N2CCN(C(=O)C(Cc3ccc(O)cc3)n3cc(C(N)C(C)CC)nn3)CC2)n1 (stereo unspecified),n,9.3µM,n,9.3µM,n
CCOc1ccc(S(=O)(=O)N2CCN(C(=O)c3oc4ccc(OC)cc4c3C)CC2)cc1,n,10µM,n,u,x
COc1ccccc1CC(NC(C)=O)C(=O)NC1CCN(C(=O)Nc2cccc(F)c2)CC1 (stereo unspecified),n,n,n,1.3µM,n
CCC(=O)N1CCc2cc(Br)cc(S(=O)(=O)N3CCC(C(=O)Nc4ccccc4CC)CC3)c21,n,x,x,x,x
COc1ccc(CNCCC(c2ccc(F)cc2)c2ccc(OC(C)C)cc2)cc1OC (stereo unspecified),n,13µM,n,12µM,n

# Source: PubChem
